RORg inh: inhibitors of mouse ROR gamma transcriptional activity. AID 2551. hit rate 5.4% among 310,000. P51450. Potency, µM (series often up to 53.6 µM), without a hit: at the top dose activity change, negative = inhibition, most hits filed as inhibitors. Drosophila S2 Gal4-RORgamma UAS-luciferase reporter, 20 h; note: potency is the fitted concentration of half-maximal effect; nearly all actives have a fitted effect of over 60% in size
Target sequence (P51450 whole entry, looked up, the tested form may be a part): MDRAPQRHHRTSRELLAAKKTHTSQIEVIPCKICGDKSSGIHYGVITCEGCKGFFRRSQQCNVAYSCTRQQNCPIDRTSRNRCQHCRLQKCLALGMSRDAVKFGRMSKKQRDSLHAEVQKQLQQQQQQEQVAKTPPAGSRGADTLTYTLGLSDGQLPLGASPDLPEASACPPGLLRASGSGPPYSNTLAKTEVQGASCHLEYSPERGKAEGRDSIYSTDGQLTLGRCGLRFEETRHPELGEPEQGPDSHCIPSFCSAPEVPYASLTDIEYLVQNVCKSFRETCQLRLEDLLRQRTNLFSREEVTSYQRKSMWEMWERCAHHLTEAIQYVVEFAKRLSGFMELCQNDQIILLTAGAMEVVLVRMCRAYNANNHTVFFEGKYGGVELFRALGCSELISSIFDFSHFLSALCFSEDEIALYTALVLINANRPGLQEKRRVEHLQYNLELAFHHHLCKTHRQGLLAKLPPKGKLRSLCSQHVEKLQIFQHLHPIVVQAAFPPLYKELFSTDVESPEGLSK
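Luciferase reporter read in Schneider cells carrying Gal4-RORγ (mouse) and UAS-Photinus luciferase; cells given compound 1 h before 700 uM copper sulfate induction, then incubated 20 h at ambient temperature.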
VP16 counter: Gal4-VP16 reporter inhibition counter-screen; Drosophila S2 Gal4-VP16 UAS-luciferase, luminescence, 20 h; Potency, µM (titrated, usually from 53.6 µM), for the others: at the top dose activity, negative = inhibition, actives largely listed as inhibitors; hit rate 3.5% among 310,000; AID 2546;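 note: Gal4-VP16 expression switched on by copper sulfate through the metallothionein promoter; potency is the fitted concentration of half-maximal effect; nearly all actives have a fitted effect of over 50% in size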
LDHA inh: blocks human lactate dehydrogenase A | activity change, % (values are at about 110 or 230 µM) | purified LDHA, NADH/diaphorase-resazurin fluorescence; hits give low values | P00338 | hit rate 0.15% among 480,000 | AID 1347041; in the data active = activity change below about -30%; inconclusive = mostly about -25% to -30%;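 note: plate controls were DMSO wells for no effect and wells without enzyme for full effect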
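Remaining NADH was detected by diaphorase (0.133 mg/mL) converting 37 µM resazurin to fluorescent resorufin, read at 0 and 20 minutes. The preceding 5-minute room-temperature reaction used 2 nM LDHA, 0.2 mM sodium pyruvate and 0.06 mM NADH at pH 7.4.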
TDP1 cell noCPT: qHTS for Inhibitors of human tyrosyl-DNA phosphodiesterase 1 (TDP1): qHTS in cells in absence of CPT; hit rate 15% among 420,000; DT40 Tdp1-/- hTDP1 cells, no CPT, ATP luminescence, 48 h; Potency, µM (titrated, usually from 46.2 µM), for inactives: at the top dose activity change, negative = growth inhibition, usual class: inhibitors; note: potency is the fitted concentration of half-maximal effect; nearly all actives have a fitted effect of over 55% in size
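Luminescent ATP content (CellTiter-Glo) served as the growth readout. Knockout chicken DT40 cells expressing human TDP1 were exposed to compounds without camptothecin for a minimum 48 hr at 37 °C.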
DT40 TDP1 CPT: growth inhibition of DT40 Tdp1-/-;hTDP1 cells with camptothecin (screen for TDP1 inhibitors); AID 686979; Potency, µM (highest dose often 46.2 µM), for inactives: top-dose activity change, negative = growth inhibition, usual class: inhibitors; chicken DT40 Tdp1-/-;hTDP1 cells + 20 nM CPT, ATP luminescence, 48 h; hit rate 12% among 420,000; note: potency is the fitted concentration of half-maximal effect; nearly all actives have a fitted effect of over 55% in size
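Cell growth measured by CellTiter-Glo luminescence after a minimum 48 h, 37 C compound exposure with 20 nM CPT in Tdp1-knockout DT40 cells stably expressing hTDP1, seeded 400/well; qHTS titration format.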
IL1B secr inh: inhibitors of inflammasome signaling (IL-1 beta secretion). activity change, % at 57.5 µM. THP-1 LPS/ATP IL-1B secretion, AlphaLISA, 16 h; hits give low values. hit rate 4.7% among 360,000. AID 743279; in the data active = activity change below about -50%; inconclusive = mostly about -30% to -49%
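THP-1 cells pretreated 1 hr with compounds (up to 57.5 uM final), then stimulated with LPS (250 ng/mL final) plus ATP (1.25 mM final); secreted IL-1B measured by AlphaLISA after 16 hr, decreased signal indicating inhibition.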
An asterisk follows results filed as active; i = inactive; ? = inconclusive; . = no result shown; ! = a repeat was not active; [ ] = remark or other dose. Only some compounds are listed: those with a hit (about 18% of all), similar ones and a draw of the others. Unless noted, calls come from the whole dose curve; as a rule, active = well fitted curve in the direction sought with a large enough effect; inconclusive = small, poorly fitted or top-dose-only effect, or another doubt; inactive = no such curve, though single readings can be large; an effect the other way counts as inactive or inconclusive. Unless noted, % is set by controls: 0 for no effect and ±100 for the full control effect.

SMILES	RORg inh	VP16 counter	LDHA inh	TDP1 cell noCPT	DT40 TDP1 CPT	IL1B secr inh
Cc1ccc(Sc2ccc(CN3CCCC3)cc2[N+](=O)[O-])cc1	23%	-8%	-15	5.8µM*	6.5µM*	0
Cc1c(CC(=O)NCCc2ccccc2F)c(=O)oc2c(C)c3occ(C(C)(C)C)c3cc12	.	.	-8	16µM*	13µM*	.
CC(C)(C)NS(=O)(=O)c1ccc(NC(=O)C2c3ccccc3Oc3ccccc32)cc1	.	.	2	.	.	.
CCn1c(=O)n(CC(=O)NCC(=O)Nc2cccc(C)c2C)c2ccccc21	.	.	2	.	.	.
CC(C)c1ccccc1NC(=S)NC(=O)C1CCCCC1	.	.	-3	?	?	71
Brc1cc2c(cc1Br)OCCOCCOCCOCCO2	27%	1%	-6	10µM*	15µM*	0
Cc1cccc(N2CCN(C(=O)Cn3ccc4ccccc4c3=O)CC2)c1C	-11%	3%	1	?	13µM*	-7
Cc1cc(C(=O)COC(=O)c2ccc(NC(=O)CC#N)cc2)c(C)n1C1CC1	.	.	-6	21µM*	21µM*	-12
Cn1c(CSCc2ccc(F)cc2)n[nH]c1=S	?	?	-11	-1%	5%	7
O=C(NC(c1ccccc1)c1ccccc1)c1cc2ccccc2[nH]1	.	.	4	.	.	.
CC(C)C(=O)Nc1cccc(NC(=S)NC(=O)c2ccc3c(c2)OCO3)c1	26%	4%	-3	-11%	-20%	i
COc1ccc(C/C(C)=N/NC(=S)Nc2ccc(C(C)C)cc2)cc1	4.5µM*	?	-2	?	?	24
CC(C)NC(=O)N(C)C[C@H]1OCCCC[C@H](C)Oc2ccc(NS(=O)(=O)c3ccccc3)cc2C(=O)N([C@H](C)CO)C[C@H]1C	.	.	-7	4%	-1%	7
CCOc1ccc(C(=O)CCN2CCCCCC2)cc1	4.5µM*	5.6µM*	1	2.9µM*	3.7µM*	?
CCN(CC)C(=O)CNC(=O)c1[nH]c2ccccc2c1Cl	.	.	-23	.	.	.
O=C(CSc1n[nH]c(-c2ccccn2)n1)Nc1ccccc1	?	?	-8	?	23µM*	178
CC(=O)Nc1ccc(S(=O)(=O)N2CCN(CC(O)COc3ccc4ccccc4c3)CC2)cc1 (stereo unspecified)	-12%	?	4	?	?	-61*
COc1c(C)cc(C(O)c2ncc(-c3ccc(Cl)cc3)[nH]2)cc1C (stereo unspecified)	.	.	-6	?	?	12
CCOc1cc(C(=O)NC(CC(=O)OC)c2cccs2)ccc1OC (stereo unspecified)	.	.	1	.	.	.
O=C(CSc1nc2cc([N+](=O)[O-])ccc2o1)Nc1ccc(F)c(F)c1	.	.	-5	.	.	.
CCOc1ccccc1N(CC(=O)NCCSc1ccccc1)S(=O)(=O)c1ccccc1	.	.	2	10µM*	?	.
CC(C)n1nc(C(=O)OCC(=O)Nc2ccc(S(=O)(=O)N(C)C)cc2)c2ccccc2c1=O	.	.	1	.	.	.
CCN(C(=O)c1cn(C)c(=O)c2cc(OC)c(OC)cc12)c1ccc(C)c(C)c1	.	.	3	.	.	.
O=C(C1CCCCN1S(=O)(=O)c1ccccc1)N1CCN(Cc2ccccc2)CC1 (stereo unspecified)	25%	3%	-11	-26%	?	7
CCC(=O)Nc1ccc(S(=O)(=O)N2CCc3ccccc32)cc1	61%	-8%	-13	-27%	?	33
SMILES	RORg inh	VP16 counter	LDHA inh	TDP1 cell noCPT	DT40 TDP1 CPT	IL1B secr inh
Cc1ccc(S(=O)(=O)NC(C)(C)CSc2nnc(Nc3ccccc3)s2)cc1	?	-7%	3	?	23µM*	-8
CC1=C(C(=O)OCc2ccc(C)cc2)C(c2ccccc2C(F)(F)F)CC(=O)N1 (stereo unspecified)	.	.	-4	21µM*	23µM*	.
CCCCn1c(-c2ccco2)nc2ccccc2c1=O	10%	14%	0	16µM*	?	10
CC(=O)Nc1ccc(S(=O)(=O)NC2=C(N3CCN(c4ccc(F)cc4)CC3)C(=O)c3ccccc3C2=O)cc1	-40%	-10%	20	16µM*	10µM*	-7
CC(NC(=O)c1cc(=O)c2ccccc2o1)c1ccc(-c2ccccc2)cc1 (stereo unspecified)	.	.	2	.	.	.
O=C(CCc1c[nH]c2ccccc12)NCc1ccc(F)cc1	.	.	2	.	.	.
Cc1c(C(=O)NCC2COc3ccccc3O2)oc2ccc(S(=O)(=O)N3CC(C)CC(C)C3)cc12 (stereo unspecified)	7%	-14%	-5	13µM*	18µM*	-15
c1coc(CNC23CC4CC(CC(C4)C2)C3)c1	.	.	-2	.	.	.
CCOc1ccc(CNC(=O)Cn2ccc3cc(S(=O)(=O)N4CCCCCC4)ccc32)cc1	21%	?	0	26µM*	16µM*	?
O=C(NNC(=S)NC(=O)c1ccccc1)c1ccc(O)cc1	?	?	-1	9.2µM*	16µM*	48
O=C(NC12CC3CC(CC(C3)C1)C2)c1ccc(-c2ccc(Cl)cc2)o1	19%	-13%	-12	18µM*	23µM*	-27
O=C1CN(C(=O)c2ccc(Br)o2)C(c2ccccc2)c2cc(Cl)ccc2N1 (stereo unspecified)	29%	4%	-3	?	15µM*	-19
COc1ccc(C(=O)NC(C)c2ccccc2)cc1Br (stereo unspecified)	15%	4%	-12	-14%	-7%	-3
COc1ccc(NC(=O)c2c(NCc3ccc(C)o3)sc3c2CCC(C)C3)cc1 (stereo unspecified)	.	.	14	9.2µM*	23µM*	.
Cc1c(-c2ccccc2)oc2c(C(=O)OCC(=O)Nc3ccc(F)c(F)c3F)cccc2c1=O	.	.	-4	.	.	.
Cc1ccccc1OCC(O)Cn1c(N)nc2c1c(=O)n(C)c(=O)n2C (stereo unspecified)	.	.	-37*	.	.	.
CC(=O)/C(=C/Nc1ccc(Oc2ccccc2)cc1)c1ccccc1	25%	0%[0.365 µM]	-1	18µM*	?	?
CC(NC(=O)c1ccc([N+](=O)[O-])o1)C12CC3CC(CC(C3)C1)C2 (stereo unspecified)	2.5µM*	-13%	-5	?	?	-136*
Cc1ccc(C(C(=O)NC2CCCCC2)N(Cc2ccco2)C(=O)Cc2c[nH]c3ccccc23)o1 (stereo unspecified)	1%	-7%	-2	?	?	-77*
Cc1ccc2oc(-c3ccc(C)c(NC(=O)COc4ccccc4)c3)nc2c1	.	.	9	.	.	.
O=C(NCCCN1CCN(c2ccc(F)cc2)CC1)Nc1ccccc1Cl	.	.	-3	?	21µM*	.
C#CCN(C(=O)C1CCC(=O)N(CCc2cccc(F)c2)C1)C1CCCCC1 (stereo unspecified)	.	.	-10	6.5µM*	18µM*	2
COc1ccccc1CNC(=O)c1sc(-c2ccc(OC)c(OC)c2)nc1C	.	.	-5	.	.	.
CC(Sc1nnc(-c2ccccc2F)n1C(C)C)C(=O)Nc1nccs1 (stereo unspecified)	.	.	8	.	.	.
O=C(Cc1ccc(Oc2ccccc2)cc1)NO	.	.	-7	?	?	.
